Only some compounds are listed: those with a hit (about 4.2% of all), similar ones and a draw of the others.
tim10-1 inh: growth inhibitors of tim10-1 mutant yeast, primary screen, luminescence, uHTS | AID 463190, 2010 | S. cerevisiae tim10-1 ts strain growth, BacTiter-Glo, 24 h | 2.2% of 330,000 active | inhibition, % at 20 µM;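 active means inhibition of at least 40%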;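 further: mutant grown at 25 °C; 0% = DMSO wells with yeast and 100% = wells holding no yeast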
NLRP3 yeast inh: NALP3 inflammasome inhibitors in reconstituted yeast, primary screen, luminescence, uHTS; Yeast reconstituted NLRP3/ASC/caspase-1, beta-gal luminescence, 24 h; inhibition, % at 10 µM; 0.39% of 330,000 active; AID 2825, 2010;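 active means inhibition of 50% or more; inactive means inhibition below 50%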;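 further: plate controls were induced DMSO wells for no effect and uninduced yeast grown without galactose for full effect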
tim23-1 inh: growth inhibitors of tim23-1 mutant yeast, primary screen, luminescence, uHTS | S. cerevisiae tim23-1 growth, BacTiter-Glo luminescence, 24 h | inhibition, % at 20 µM | 1.3% of 330,000 active | AID 463212, 2010;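 active means growth inhibition of the mutant yeast at or above 50%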;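 further: temperature-sensitive mutant grown at 25 °C; plate controls were DMSO-treated mutant yeast for no effect and medium wells lacking yeast for full effect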
V-ATPase pHluor: regulators of yeast V-ATPase proton pumping, primary screen, pHLuorin cytosolic pH fluorescence; S. cerevisiae; response, % at 10 µM; 0.37% of 350,000 active; AID 504577, 2011; in the data active means response mostly above about 7.3%, no sharp cut-off; inactive means mostly below about 5.4%; further: actives read high
NALP1 yeast inh: NALP1 inflammasome inhibitors in reconstituted yeast, colorimetric, S. cerevisiae, triplicate retest. 0.61% of 280,000 active. AID 2071, 2009. S. cerevisiae NALP1/ASC/caspase-1 growth, X-gal OD620, 72 h. inhibition, % at 10 µM; in the data active means inhibition mostly above about 24%, no sharp cut-off; inactive means mostly below about 32%
TIM10 inh: growth inhibitors of isogenic TIM10 control yeast, primary screen, counter-screen for tim10-1 yeast inhibitor project, luminescence, uHTS. S. cerevisiae TIM10 strain growth, BacTiter-Glo luminescence, 24 h. inhibition, % at 10 µM. 1.4% of 330,000 active. AID 463195, 2010;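 active means inhibition of 40% or more at the single tested concentration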;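 further: wild-type TIM10 isogenic control strain grown at permissive 25 °C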
tim10-1 confirm: growth inhibitors of tim10-1 mutant yeast, confirmation, single concentration, luminescence, S. cerevisiae; AID 463213, 2010; S. cerevisiae tim10-1 ts strain growth, BacTiter-Glo, 24 h; 56% of 7,400 active; inhibition, % at 20 µM; shares compounds with tim10-1 inh;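 active means inhibition of yeast growth at or above a set limit in either of two repeat tests at 20 µM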;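 further: tim10-1 mutant grown at permissive 25 °C to find synthetic lethal compounds; 0% = DMSO yeast wells and 100% = medium wells without yeast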
The depositor's hits bear a star; . = not tested or not shown.

SMILES	tim10-1 inh	NLRP3 yeast inh	tim23-1 inh	V-ATPase pHluor	NALP1 yeast inh	TIM10 inh	tim10-1 confirm
O=C(c1csc2c1CCCC2)N1CCN(c2ccc(F)cc2)CC1	43*	-15	37	-7	-16	9	31
O=C(Nc1ccc(N2CCN(C(=O)c3ccccc3)CC2)cc1)c1ccc(Br)o1	39	3	41	0	.	35	.
Cc1cc(Cn2nc(C(=O)NCC3CC3)cc2-c2ccccc2)on1	13	8	13	2	.	9	.
CCn1c(O)c(N=NC(=O)CNC(=O)/C=C/c2ccccc2)c2ccccc21	18	17	14	-2	12	-1	.
O=S(=O)(NCCc1ccc(Cl)cc1)c1cccc2cccnc12	14	20	24	-3	-1	3	.
COc1cc(C)ccc1OCc1cc(C(=O)N2CCC(c3ccc(F)cc3)C2)no1 (configuration not stated)	41*	30	33	4	9	19	27*
CC(=O)c1cccc(NC(=S)NC(=O)c2cccc(Cl)c2)c1	45*	25	37	-2	21	21	15
Cc1ccc(C2(C(=O)N3CCC(n4nc(-c5ccccc5)oc4=O)CC3)CC2)cc1	20	14	31	2	6	31	.
Cc1ccc(SCC(=O)OCc2csc(CC(=O)Nc3ccccc3C)n2)cc1C	24	6	31	-4	.	4	.
CC(C)(C)C(=O)Oc1cc(N)n(S(=O)(=O)c2ccccc2)n1	26	14	5	0	.	5	.
Cc1ccc(C)c(C(C)NC(=O)Cc2cccs2)c1 (configuration not stated)	3	13	-4	-3	5	3	.
COc1ccc(NC(=O)Nc2ccc(CC(=O)O)cc2)cc1	1	23	4	0	10	-1	.
Cc1ccc2nc3c(cc2c1)c(NC(=O)C(C)(C)C)nn3CC(C)C	35	23	35	7	4	14	.
O=C(COc1ccc(S(=O)(=O)NC2CCCCC2)cc1)N1CCN(c2cccc(Cl)c2)CC1	46*	3	25	-4	14	18	21
S=c1[nH]c(-c2ccc(Cl)cc2)cs1	48*	-3	33	2	-16	12	17
Cc1ccc(NC(=O)C2CSC3(C)CCC(=O)N23)cc1S(=O)(=O)N1CCCCCC1 (configuration not stated)	20	19	18	3	.	5	.
CC1=NN(c2ccccc2)C(=O)/C1=C/c1ccc[nH]1	20	12	21	1	24	22	.
Cc1noc(C)c1C(=O)NCc1ccccc1F	13	-6	5	-3	8	9	.
CC(C)C1O/C(=N/C(=O)Nc2ccc(Cl)c(Cl)c2)NC1=O (configuration not stated)	57*	11	50	-3	-14	36	47*
CC1CCN(S(=O)(=O)c2ccc(C(=O)Nc3nnc(C4CC4)o3)cc2)CC1	41*	14	38	2	-12	20	10
CCc1ccc(NC2=NCC(=O)N2c2ccc3c(c2)OCCO3)cc1	42*	0	19	-3	-77	-7	16
C=CC(=O)NC(C)(C)Cc1ccccc1	16	8	21	4	7	-2	.
CCOC(=O)Nc1cccc(OCC(=O)Nc2ccc(OC)cc2OC)c1	30	12	24	-1	.	24	.
Cc1cccc(-c2cc3nc4c(c(N5CCCC(O)C5)n3n2)CCC4)c1 (configuration not stated)	47*	23	39	3	19	16	15
COC(=O)c1c(NC(=O)C(=O)N2CCOCC2)sc2c1CCCC2	52*	13	49	1	11	10	3
SMILES	tim10-1 inh	NLRP3 yeast inh	tim23-1 inh	V-ATPase pHluor	NALP1 yeast inh	TIM10 inh	tim10-1 confirm
Cc1cc(C)c(C(=O)NC2CC(C)(C)Cc3c2cnn3-c2ccccc2)o1 (configuration not stated)	45*	-10	42	-2	12	20	24
NN=C(c1cccc([N+](=O)[O-])c1)c1cccc([N+](=O)[O-])c1	30	3	24	-1	.	4	.
O=C(Nc1nc2ccccc2n1CCN1CCOCC1)c1cn(-c2ccccc2)nc1-c1ccccc1	42*	11	40	-2	15	39	32*
CCCCCCCC(=O)N/N=C/c1cccnc1	3	35	9	-3	-12	-8	.
Oc1ccc(/C=N/Nc2ncc(Cl)cc2Cl)cc1	45*	12	25	0	-2	22	11
CCC(CC)C(=O)N1CC(=O)Nc2ccc(F)cc2C1c1ccc(F)cc1 (configuration not stated)	18	-3	18	1	14	7	.
CN1CCN(Cc2nc3ccccc3c(=O)n2Cc2nc(-c3ccc4ccccc4c3)cs2)CC1	.	.	.	-1	16	.	.
C=C[C@@](C)(O)CC[C@@H]1[C@@]2(C)CCCC(C)(C)[C@@H]2CC[C@@]1(C)O	42*	29	32	4	-1	17	13
CCOc1ccccc1N1CC(C(=O)N(CC)CC(=O)Nc2ccc3c(c2)OCCO3)CC1=O (configuration not stated)	-32	4	-47	-5	.	-13	.
CC(C)(C)N(Cc1ccccc1)C(=O)c1ccc(Cl)cc1[N+](=O)[O-]	43*	10	35	.	1	31	29*
O=C(NC(=S)Nc1ccc(N2CCOCC2)cc1)c1ccccc1	28	32	-1	5	-1	6	.
Brc1ccc(N=Nc2ccc3ccccc3n2)cc1	40*	39	27	-2	12	19	26
COc1ccc(CCNCC(=O)Nc2ccc(C)c(Br)c2)cc1OC	15	20	8	0	-8	5	.
CC1CCN(Cc2nnnn2-c2ccc(Cl)cc2)CC1	56*	1	50	4	15	17	37*
O=C1S/C(=C/c2ccc(N3CCOCC3)o2)C(=O)N1Cc1ccc(F)cc1	42*	25	25	-1	9	24	50*
CCOC(=O)c1cc(-c2ccncc2)nc2c1c(C)nn2-c1ccccn1	45*	-4	45	2	.	34	34*
CCc1cccc(NS(=O)(=O)c2ccc(-n3cccn3)cc2)c1	50*	1	38	4	11	12	18
N/C(=N\OC(=O)C(c1ccccc1)c1ccccc1)c1cccnc1	41*	4	19	-2	6	-8	8
CC(C)COc1ccc(CNC(=S)Nc2ccccc2)cc1Cl	22	30	12	-2	-12	26	.
O=c1c2c(-c3cccs3)csc2ncn1/N=C/c1ccc(OC(F)F)cc1	47*	23	46	-4	22	38	39*
